Assay [1] in a line: antimalarial activity against Dd2 strain (AID 2302;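 active = growth inhibition above 50% at the single 2 µM test dose, taken to imply half-maximal potency below 2 µM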;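 also: 0% = DMSO untreated growth and 100% = chloroquine plus artemisinin killed control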). The conditions noted are these: P. falciparum Dd2 in RBCs, LDH growth readout, 72 h; at 2 µM; stronger effect = higher value.
Assay [2] is described as follows: HepG2 cytotoxicity, primary screen, cytotoxicity control for P. falciparum antimalarial project, cell-based, ATP luminescence (AID 2303;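 active = inhibition above 50%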;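 also: 0% = DMSO wells and 100% = digitonin-killed cells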). The conditions noted are these: HepG2 viability, 24-48 h, at 10 µM, stronger effect = higher value.
Assay [3] concerns the target L-lactate dehydrogenase (Plasmodium falciparum (isolate CDC / Honduras)) (UniProt Q27743). Kind of assay: PfLDH activity inhibition – cell lysate, 3D7 strain, counter-screen for P. falciparum growth inhibition project (AID 2304).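 Also: 0% = vehicle and 100% = reference inhibitor.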 The conditions noted are these: P. falciparum 3D7 crude extract, LDH APAD/NBT absorbance; at 2 µM; stronger effect = higher value.
Assay [4] can be described thus: inhibition of 3D7 malaria parasite growth – strain 3D7 (AID 2306).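 Also: 0% = DMSO wells and 100% = chloroquine plus artemisinin control wells.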 The conditions noted are these: P. falciparum 3D7 erythrocytic growth, LDH absorbance, 72 h; at 2 µM; stronger effect = higher value.
Assay [5] addresses Calcium-dependent protein kinase 1 (Plasmodium falciparum (isolate 3D7)) (UniProt P62344). In words: PfCDPK1 kinase inhibitors, biochemical, TCAMS library (AID 1159585; cut-off not given, nearly all actives have IC50 up to about 0.98 µM;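 also: inhibitors leave more ATP so luminescence rises with inhibition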). The conditions noted are these: recombinant PfCDPK1, Kinase-Glo ATP depletion luminescence. For orientation: In Kinase-Glo more light means more ATP remaining.
Assay [6] deals with Plasmodium falciparum protein kinase 6 (PK6, PF3D7_1337100) (UniProt Q8IDW1). In words: PfPK6 kinase inhibitors, biochemical, TCAMS library (AID 1159586). The conditions noted are these: recombinant PfPK6, Kinase-Glo ATP depletion luminescence.
Chain of Plasmodium falciparum protein kinase 6 (PK6, PF3D7_1337100) (Q8IDW1 1-305): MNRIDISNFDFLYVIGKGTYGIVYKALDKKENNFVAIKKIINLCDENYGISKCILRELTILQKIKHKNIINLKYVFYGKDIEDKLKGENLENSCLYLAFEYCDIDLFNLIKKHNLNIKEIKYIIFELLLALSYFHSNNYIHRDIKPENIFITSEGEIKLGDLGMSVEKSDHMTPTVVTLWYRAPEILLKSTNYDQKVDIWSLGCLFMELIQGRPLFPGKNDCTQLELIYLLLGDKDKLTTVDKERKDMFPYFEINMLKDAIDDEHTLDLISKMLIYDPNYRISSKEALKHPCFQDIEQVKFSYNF
For assay [7], the target named is Protein kinase 7 (PK7), Plasmodium falciparum 3D7 (PF3D7_0213400) (UniProt Q7YTF7). Kind of assay: inhibition of Plasmodium PK7 catalytic activity – biochemical, TCAMS antimalarial set, Kinase-Glo luminescence (AID 1159587). The conditions noted are these: recombinant PfPK7, Kinase-Glo ATP depletion luminescence.
Chain of Protein kinase 7 (PK7), Plasmodium falciparum 3D7 (PF3D7_0213400) (Q7YTF7 1-343): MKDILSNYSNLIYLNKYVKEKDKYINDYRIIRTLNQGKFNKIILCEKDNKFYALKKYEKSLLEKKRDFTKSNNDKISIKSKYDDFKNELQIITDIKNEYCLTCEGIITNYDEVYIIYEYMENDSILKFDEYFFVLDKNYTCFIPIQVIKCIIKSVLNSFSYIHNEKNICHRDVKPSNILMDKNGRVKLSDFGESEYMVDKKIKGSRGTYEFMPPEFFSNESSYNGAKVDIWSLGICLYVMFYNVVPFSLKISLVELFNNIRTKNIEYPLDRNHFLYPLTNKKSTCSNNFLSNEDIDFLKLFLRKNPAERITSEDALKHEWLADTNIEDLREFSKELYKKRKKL
Assay [8] has as its target Calcium-dependent protein kinase 4 (Plasmodium falciparum (isolate 3D7)) (UniProt Q8IBS5). In words: PfCDPK4 kinase inhibitors, biochemical, TCAMS library (AID 1159588; cut-off not given, nearly all actives have IC50 up to about 0.91 µM). The conditions noted are these: recombinant PfCDPK4, Kinase-Glo ATP depletion luminescence.

The record followed here is PubChem BioAssay.

A number with no mark means an inactive call. For some of these results: Results with a measured potency or affinity are listed apart. Active and inactive are the calls of the source. Unless noted, no rule for the calls is given here.

As usually defined, the inhibition is the drop in the measured response relative to a control, in per cent.

Chain of Calcium-dependent protein kinase 1 (Plasmodium falciparum (isolate 3D7)) (P62344 whole entry, looked up): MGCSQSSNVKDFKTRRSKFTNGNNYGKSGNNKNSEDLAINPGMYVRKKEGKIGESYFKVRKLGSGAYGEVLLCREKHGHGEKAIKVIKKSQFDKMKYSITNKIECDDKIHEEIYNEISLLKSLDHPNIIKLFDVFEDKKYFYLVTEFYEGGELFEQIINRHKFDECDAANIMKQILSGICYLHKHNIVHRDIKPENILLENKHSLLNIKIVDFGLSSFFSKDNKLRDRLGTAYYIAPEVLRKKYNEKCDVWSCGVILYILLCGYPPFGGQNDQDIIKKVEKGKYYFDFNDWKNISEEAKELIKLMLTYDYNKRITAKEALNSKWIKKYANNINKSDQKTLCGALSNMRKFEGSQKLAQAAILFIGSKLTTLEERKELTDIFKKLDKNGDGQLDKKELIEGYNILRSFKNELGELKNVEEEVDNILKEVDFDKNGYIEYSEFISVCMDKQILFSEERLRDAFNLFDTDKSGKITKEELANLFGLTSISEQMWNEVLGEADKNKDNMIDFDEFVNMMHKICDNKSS
Chain of Calcium-dependent protein kinase 4 (Plasmodium falciparum (isolate 3D7)) (Q8IBS5 whole entry, looked up): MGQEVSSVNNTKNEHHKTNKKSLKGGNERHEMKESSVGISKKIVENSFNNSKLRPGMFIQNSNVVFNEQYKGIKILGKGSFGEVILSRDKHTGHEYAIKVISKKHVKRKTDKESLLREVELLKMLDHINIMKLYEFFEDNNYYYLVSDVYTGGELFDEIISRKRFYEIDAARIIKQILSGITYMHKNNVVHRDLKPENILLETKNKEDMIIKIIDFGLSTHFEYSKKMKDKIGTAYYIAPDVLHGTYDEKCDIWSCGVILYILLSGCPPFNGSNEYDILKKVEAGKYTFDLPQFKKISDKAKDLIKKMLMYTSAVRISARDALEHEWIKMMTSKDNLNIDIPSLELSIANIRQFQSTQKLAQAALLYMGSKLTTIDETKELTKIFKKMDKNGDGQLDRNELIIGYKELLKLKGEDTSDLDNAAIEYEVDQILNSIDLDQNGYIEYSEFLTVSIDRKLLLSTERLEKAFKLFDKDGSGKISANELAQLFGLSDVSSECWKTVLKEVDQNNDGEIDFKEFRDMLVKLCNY
Chain of L-lactate dehydrogenase (Plasmodium falciparum (isolate CDC / Honduras)) (Q27743 whole entry, looked up): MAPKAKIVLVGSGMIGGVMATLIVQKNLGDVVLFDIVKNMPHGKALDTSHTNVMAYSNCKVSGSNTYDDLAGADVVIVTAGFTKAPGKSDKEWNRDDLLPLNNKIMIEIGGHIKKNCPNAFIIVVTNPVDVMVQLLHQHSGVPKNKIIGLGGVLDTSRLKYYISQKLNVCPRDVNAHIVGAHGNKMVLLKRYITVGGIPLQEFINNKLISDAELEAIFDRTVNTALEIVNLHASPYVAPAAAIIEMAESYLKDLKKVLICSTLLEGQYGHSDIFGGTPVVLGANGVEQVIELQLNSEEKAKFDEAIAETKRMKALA

Turning to `CCCOc1ccc(N2C(N)=NC(N)=NC2(C)C)cc1`, the growth inhibition was 2% in assay [1] and 97% (active) in assay [4]. For the same compound, the figures for the inhibition in assay [2] and in assay [3] were 1% and -6%, respectively. For the same compound, the outcome in assay [5], in assay [6], in assay [7] and in assay [8] was inactive.

Take `O=C(NC1CCN(Cc2ccccc2)CC1)c1cc(-c2cccnc2)nc2ccc(Cl)cc12`: the growth inhibition was 26% in assay [1] and 97% (active) in assay [4]. Besides, the values for the inhibition in assay [2] and in assay [3] were -3% and 1%, respectively. Besides, the result in assay [5], in assay [6], in assay [7] and in assay [8] was inactive.

In the case of `O=C(Nc1ccccc1C(F)(F)F)Nc1nn(Cc2c(F)cccc2Cl)cc1Br`, the growth inhibition was 86% (active) in assay [1] and 100% (active) in assay [4]. In addition, the inhibition in assay [2] is -15%; in assay [3], -8%. For the same compound, the outcome in assay [5], in assay [6], in assay [7] and in assay [8] was inactive.

As for `CCOc1ccccc1CON1C(N)=NC(N)=NC1(C)C`, the growth inhibition in assay [1] is 1%; in assay [4] it was 90% (active). For the same compound, the inhibition in assay [2] was 66% (active); in assay [3], -2%. Further, the result in assay [5], in assay [6], in assay [7] and in assay [8] was inactive.

Turning to `COc1ccc(Cc2cnc3nc(N)nc(N)c3c2C)cc1`, the growth inhibition is 96% (active) in assay [1] and 90% (active) in assay [4]. Besides, the inhibition was 65% (active) in assay [2] and -2% in assay [3]. In addition, the result in assay [5], in assay [6], in assay [7] and in assay [8] was inactive.

As to `N#Cc1nc2ccc(OCCN(Cc3ccccc3C(F)(F)F)c3ccc(C#N)c(C(F)(F)F)c3)cc2s1`, the growth inhibition in assay [1] was 47%; in assay [4] it was 93% (active). Also, the inhibition in assay [2] is 23%; in assay [3], 6%. The result in assay [5], in assay [6], in assay [7] and in assay [8] was inactive.

On to `O=C(Nc1ccc(F)c([N+](=O)[O-])c1)Nc1cc(C(F)(F)F)ccc1Cl`, for which the growth inhibition is 86% (active) in assay [1] and 101% (active) in assay [4]. Further, the inhibition in assay [2] is 5%; in assay [3], 0%. The outcome in assay [5], in assay [6], in assay [7] and in assay [8] was inactive.

With `COc1cccc(-c2[nH]c3ccccc3c2CN2CCC(c3c(C)cccc3C)CC2)c1`, the growth inhibition in assay [1] is 24%; in assay [4] it was 99% (active). In addition, the figures for the inhibition in assay [2] and in assay [3] were 32% and 3%, respectively. For the same compound, the outcome in assay [5], in assay [6], in assay [7] and in assay [8] was inactive.

For `CN1CCN(CCCN(Cc2ccc(-c3ccc(CNCc4ccc5c(c4)OCO5)cc3)cc2)C(=O)CCC2CCCC2)CC1`, the results for the growth inhibition in assay [1] and in assay [4] were 85% (active) and 99% (active), respectively. Further, the inhibition in assay [2] is 55% (active); in assay [3] it was 8%. In addition, the result in assay [5], in assay [6], in assay [7] and in assay [8] was inactive.

Regarding `CCCC(C(=O)OCCNC)(c1ccccc1)c1ccccc1`, the growth inhibition in assay [1] was 96% (active); in assay [4], 98% (active). For the same compound, the inhibition in assay [2] and in assay [3] was 7% each time. The result in assay [5], in assay [6], in assay [7] and in assay [8] was inactive.

For the compound `O=C(Nc1cccc(CN2CCCN(Cc3ccc(F)cc3)CC2)c1)c1cc2ccccc2s1`, the growth inhibition is 36% in assay [1] and 91% (active) in assay [4]. Moreover, the inhibition in assay [2] was 29%; in assay [3], -9%. In addition, the result in assay [5], in assay [6], in assay [7] and in assay [8] was inactive.

For the compound `COc1ccc(OCC(O)CN(Cc2ccccc2OC)C(=O)Nc2ccc(Br)cc2)cc1` (stereo not given), the growth inhibition was 2% in assay [1] and 97% (active) in assay [4]. The inhibition in assay [2] was 8%; in assay [3] it was 0%. The result in assay [5], in assay [6], in assay [7] and in assay [8] was inactive.

On to `Clc1ccc(-c2ccc(C=NNc3nc(Nc4ccccc4)nc(Nc4ccccc4)n3)o2)cc1Cl`, for which the growth inhibition is 75% (active) in assay [1] and 97% (active) in assay [4]. For the same compound, the inhibition was 1% in assay [2] and -1% in assay [3]. The outcome in assay [5], in assay [6], in assay [7] and in assay [8] was inactive.

Regarding `Cc1[nH]cc(Br)c(=O)c1-c1ccc(Oc2ccccc2)cc1`, the growth inhibition in assay [1] is 96% (active); in assay [4], 97% (active). Further, the inhibition in assay [2] is -5%; in assay [3], -6%. The result in assay [5], in assay [6], in assay [7] and in assay [8] was inactive.

Regarding `COc1ccc2nccc([C@@H](O)CN3CCC(NC(=O)c4ccc(-c5ccccc5)s4)CC3)c2c1`, the growth inhibition in assay [1] was 81% (active); in assay [4] it was 100% (active). Further, the inhibition in assay [2] is 10%; in assay [3], -6%. The result in assay [5], in assay [6], in assay [7] and in assay [8] was inactive.

Take `CCCCc1cc(N2CCC(NC(C)=O)C2)nc(Nc2ccc(C)cc2)n1` (stereo not given): the growth inhibition in assay [1] was 1%; in assay [4] it was 95% (active). Moreover, the figures for the inhibition in assay [2] and in assay [3] were 2% and -8%, respectively. Moreover, the outcome in assay [5], in assay [6], in assay [7] and in assay [8] was inactive.

On to `C=CCc1cccc(OC)c1OCCCON1C(N)=NC(N)=NC1(C)C`, for which the figures for the growth inhibition in assay [1] and in assay [4] were 95% (active) and 94% (active), respectively. In addition, the values for the inhibition in assay [2] and in assay [3] were 58% (active) and -1%, respectively. For the same compound, the result in assay [5], in assay [6], in assay [7] and in assay [8] was inactive.

In the case of `CC[C@H](C)CNC(=O)c1ccnc(-c2ccc(CNCCCc3ccccc3)cc2)c1`, the growth inhibition in assay [1] is 84% (active); in assay [4] it was 101% (active). Moreover, the inhibition in assay [2] was 17%; in assay [3], -4%. Also, the result in assay [5], in assay [6], in assay [7] and in assay [8] was inactive.

As for `Cc1c(Br)cc2[nH]c(-c3ccc(C(=O)NC4CCN(Cc5ccccc5)CC4)cc3)nc2c1C`, the results for the growth inhibition in assay [1] and in assay [4] were 98% (active) and 102% (active), respectively. Further, the inhibition in assay [2] is 4%; in assay [3] it was 1%. Further, the result in assay [5], in assay [6], in assay [7] and in assay [8] was inactive.

For the compound `Clc1cc(Cl)c2c(c1)C(NCCCNc1nc3ccccc3[nH]1)CCO2` (stereo not given), the figures for the growth inhibition in assay [1] and in assay [4] were 31% and 101% (active), respectively. Also, the inhibition in assay [2] is 28%; in assay [3], -4%. The outcome in assay [5], in assay [6], in assay [7] and in assay [8] was inactive.
